17 compounds from PubChem BioAssay can be followed below.

Experiment [1] deals with XIP peptide (Xip251-270) binding. The experiment is described as follows: XIP fragment 251-270 binding compounds – biochemical, small-molecule microarray, fluorescence 635/667 nm, 0.1 µg/mL protein, primary screen (AID 1182). The settings on record: fluorescent protein binding, 635 nm, higher = more signal, called active from +8 up or from −8 down.
For the next experiment, the system named is XIP peptide (Xip251-270). The experiment in a line: compounds binding XIP fragment 251-270 – biochemical, small-molecule microarray, fluorescence 635/667 nm, 0.5 µg/mL protein, primary screen (AID 1183). The settings on record: fluorescence 635 nm, higher = more signal.
A short description of experiment [2]: blood-stage malaria parasite viability loss – strain 3D7, DAPI fluorescence, 100 nL, primary screen (AID 1184).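 Note: parasites grown inside human red blood cells in medium with human serum.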 The settings on record: P. falciparum 3D7 growth, 3 d, higher = more signal.
Experiment [3] addresses Homeobox protein Hox-A13 (Mus musculus) (UniProt Q62424). The experiment in a line: disruptors of Hoxa13 oligonucleotide interaction – biochemical, fluorescence polarization, labeled oligonucleotide, primary screen (AID 1185). The settings on record: Hoxa13:DNA binding, 15 min, higher = more signal, called active from +8 up or from −8 down.
Experiment [4] in a line: blockers of DNA damage checkpoint Chk1 activation – imaging, HeLa, hydroxyurea, phospho-Chk1 antibody, percent positive cells, primary screen (AID 1186). The settings on record: hydroxyurea-induced phospho-Chk1 immunofluorescence imaging, higher = more signal.
Experiment [5] is described as follows: blockers of DNA damage checkpoint Chk1 activation – imaging, HeLa, hydroxyurea, phospho-Chk1 nuclear intensity, primary screen (AID 1187). The settings on record: hydroxyurea-induced phospho-Chk1 immunofluorescence imaging, higher = more signal.

Activity calls are given as the source filed them. Unless noted, the rule behind the calls is not given here.

Chain of Homeobox protein Hox-A13 (Mus musculus) (Q62424 whole entry, looked up): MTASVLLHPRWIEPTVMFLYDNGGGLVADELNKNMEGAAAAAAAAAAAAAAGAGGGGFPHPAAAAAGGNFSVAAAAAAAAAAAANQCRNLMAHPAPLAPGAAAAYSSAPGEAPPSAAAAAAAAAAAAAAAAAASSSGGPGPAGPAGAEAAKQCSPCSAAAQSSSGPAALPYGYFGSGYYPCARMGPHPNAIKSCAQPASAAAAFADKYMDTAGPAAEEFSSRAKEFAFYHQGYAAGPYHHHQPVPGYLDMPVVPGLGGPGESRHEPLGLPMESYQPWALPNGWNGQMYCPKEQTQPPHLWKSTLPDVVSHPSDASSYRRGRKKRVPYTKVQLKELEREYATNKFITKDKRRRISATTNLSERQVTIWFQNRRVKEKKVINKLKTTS

Turning to `CCCCC(O)C1C=CC2C(=O)N(Cc3ccccc3)C(=O)C2N1n1cnnc1` (configuration not stated), the results for the composite z-score (in experiment [1]; in the experiment with XIP peptide (Xip251-270)) were 0.506 (inactive) and 0.856, respectively. The z-score is -1.33 in experiment [2], -1.62 (inactive) in experiment [3], 0.737 (inactive) in experiment [4] and 0.0163 (inactive) in experiment [5].

As for `COCC1=C([C@H](O)CCc2ccccc2)[C@H](CO)[C@@H]2C(=O)N(C)C(=O)[C@@H]2C1`, the values for the composite z-score (in experiment [1]; in the experiment with XIP peptide (Xip251-270)) were -0.328 (inactive) and 0.104, respectively. Moreover, the z-score is -0.119 in experiment [2], -6.06 (inactive) in experiment [3], -0.32 (inactive) in experiment [4] and -0.523 (inactive) in experiment [5].

With `CCCc1cc2c(n1Cc1ccc(OC)cc1)C(C)C1CN(C(=O)c3ccccc3)C(C)(C(=O)OC)C21` (configuration not stated), the composite z-score in experiment [1] was -0.0607 (inactive); in the experiment on XIP peptide (Xip251-270) it was 0.174. The z-score is -1.42 in experiment [2], -3.45 (inactive) in experiment [3], 0.5 (inactive) in experiment [4] and 0.396 (inactive) in experiment [5].

With `C=CCN1C(=O)[C@@]2(O[C@@H](CCO)[C@H]([Si](C)(C)c3ccc(OC)cc3)[C@H]2C)c2cc(NC(=O)[C@H](C)O)ccc21`, the composite z-score was 0.395 (inactive) in experiment [1] and 0.603 in the experiment on XIP peptide (Xip251-270). Besides, the z-score is -2.83 in experiment [2], -5.68 (inactive) in experiment [3], -0.455 (inactive) in experiment [4] and 0.18 (inactive) in experiment [5].

Turning to `O=C1CSC(c2cccc([N+](=O)[O-])c2)N1c1ccccc1` (configuration not stated), the values for the composite z-score (in experiment [1]; in the experiment with XIP peptide (Xip251-270)) were 0.0504 (inactive) and 0.143, respectively. Moreover, the z-score in experiment [2] was 0.464; in experiment [3] it was 1.07 (inactive); in experiment [4], 0.0304 (inactive); in experiment [5], -0.174 (inactive).

As to `C[C@@]1([C@@H](NC(=O)c2cccs2)c2ccc(-c3ccccc3)cc2)C[C@H]1C1CCCCC1`, the composite z-score in experiment [1] is -0.592 (inactive); in the experiment on XIP peptide (Xip251-270), -0.0139. Moreover, the z-score was -0.972 in experiment [2], -0.431 (inactive) in experiment [3], 0.193 (inactive) in experiment [4] and -0.421 (inactive) in experiment [5].

Regarding `O=C1O[C@H](c2ccccc2)[C@H](c2ccccc2)N2[C@H]1[C@@H](C(=O)N1CCCCCCC1)[C@]1(C(=O)Nc3ccc(C#CCCO)cc31)[C@H]2c1ccc(OCCO)cc1`, the composite z-score in experiment [1] was 5.42 (inactive); in the experiment with XIP peptide (Xip251-270), 0.963. Besides, the z-score in experiment [2] was -1.98; in experiment [3], -8.67 (active); in experiment [4], -0.141 (inactive); in experiment [5], -0.203 (inactive).

Take `O=C1O[C@@H](c2ccccc2)[C@@H](c2ccccc2)N2[C@@H](c3ccc(O)cc3)[C@]3(C(=O)Nc4ccc(C#CC5(O)CCCCCC5)cc43)[C@@H](C(=O)N3CCN(c4ncccn4)CC3)[C@H]12`: the composite z-score in experiment [1] was 0.328 (inactive); in the experiment with XIP peptide (Xip251-270), 0.559. Besides, the z-score in experiment [2] is -2.02; in experiment [3], -1.72 (inactive); in experiment [4] it was -0.206 (inactive); in experiment [5], -0.624 (inactive).

With `C=CC[C@]1(C(=O)N(C)C)N=C(c2ccc(OCCCO)cc2)O[C@H]1c1ccccc1`, the composite z-score in experiment [1] is 0.39 (inactive); in the experiment on XIP peptide (Xip251-270), 0.643. In addition, the z-score in experiment [2] was -2.08; in experiment [3], -4.25 (inactive); in experiment [4], -0.271 (inactive); in experiment [5] it was 0.109 (inactive).

Turning to `CC(C)CN1C(=O)[C@@]2(Cc3ccccc31)c1ccccc1C(=O)N(Cc1ccccc1)[C@H]2c1ccc(CO)cc1`, the composite z-score in experiment [1] is 2.02 (inactive); in the experiment with XIP peptide (Xip251-270), -0.526. For the same compound, the z-score in experiment [2] was -0.435; in experiment [3] it was -1.07 (inactive); in experiment [4] it was -0.0605 (inactive); in experiment [5], -0.197 (inactive).

Turning to `Cc1cc(C)c(C(O)C2C=CC3C(=O)N(c4ccccc4)C(=O)C3N2Nc2ccc([N+](=O)[O-])cc2)c(C)c1` (configuration not stated), the composite z-score in experiment [1] was 0.756 (inactive); in the experiment with XIP peptide (Xip251-270), 0.783. In addition, the z-score in experiment [2] was -0.569; in experiment [3], -1.86 (inactive); in experiment [4] it was 0.487 (inactive); in experiment [5] it was 0.596 (inactive).

For `O=C1O[C@H](c2ccccc2)[C@H](c2ccccc2)N2[C@H]1[C@@H](C(=O)N1CCN(c3ncccn3)CC1)[C@]1(C(=O)Nc3ccc(C#CCCO)cc31)[C@H]2c1ccccc1OCCO`, the composite z-score in experiment [1] is 0.439 (inactive); with XIP peptide (Xip251-270) it was 0.808. Further, the z-score in experiment [2] is -2.19; in experiment [3], -1.29 (inactive); in experiment [4] it was -0.329 (inactive); in experiment [5], -0.529 (inactive).

For `CC(C)[Si](C#C[Si](C(C)C)(C(C)C)C(C)C)(O[C@H](C)c1cn(Cc2cccc(Cl)c2)nn1)C(C)C`, the composite z-score was -0.109 (inactive) in experiment [1] and -0.0612 in the experiment with XIP peptide (Xip251-270). Moreover, the z-score is 0.293 in experiment [2], 0.702 (inactive) in experiment [3], 0.0695 (inactive) in experiment [4] and 0.153 (inactive) in experiment [5].

In the case of `O=C1NC(=O)C2C1C=CC(C(O)c1ccc(-c3ccccc3)s1)N2Nc1ccccn1` (configuration not stated), the composite z-score in experiment [1] was 1.05 (inactive); with XIP peptide (Xip251-270), 0.212. Besides, the z-score in experiment [2] was -0.169; in experiment [3], -3.88 (inactive); in experiment [4], 0.773 (inactive); in experiment [5] it was -0.264 (inactive).

For `CC(C)(C)OC(=O)CC[C@]1(C(=O)O)COC(c2ccc(OCCCO)cc2)=N1`, the composite z-score in experiment [1] is 3.69 (inactive); with XIP peptide (Xip251-270), 0.532. Besides, the z-score was 1.22 in experiment [2], -1.32 (inactive) in experiment [3], -0.325 (inactive) in experiment [4] and -0.122 (inactive) in experiment [5].

In the case of `N#Cc1ccc(NN2C(C(O)c3ccccc3)C=CC3C(=O)N(c4ccccc4)C(=O)C32)cc1` (configuration not stated), the composite z-score in experiment [1] was 0.283 (inactive); with XIP peptide (Xip251-270), 0.026. For the same compound, the z-score in experiment [2] was 0.635; in experiment [3] it was -2.61 (inactive); in experiment [4], 0.422 (inactive); in experiment [5], 0.691 (inactive).

On to `O=C(O)[C@]1(CCS(=O)(=O)c2ccccc2)N=C(c2ccc(OCCCO)cc2)O[C@@H]1c1ccccc1`, for which the composite z-score in experiment [1] was 0.744 (inactive); in the experiment on XIP peptide (Xip251-270), -0.374. Also, the z-score in experiment [2] was -0.212; in experiment [3], -4.32 (inactive); in experiment [4], -0.178 (inactive); in experiment [5] it was 0.06 (inactive).
